The supplement of paper PMC10849652
Targets with a hit are over-represented here; the source holds about 7,900 in all. About 0.6% of all pairs of compound and target were hits.

What follows are targets tested with c1ccc([C@@H]2C[C@H]2NC2CCNCC2)cc1 (assay: log2 fold change, soluble protein after heating vs DMSO (PISA); higher = thermal stabilisation; K562 cells, 10 uM, 30 min; active = over 0.2 and 3.5 SD of the protein, either way, in both replicates (recomputed)).
In short: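 K562 cells at 2×10^6 cells/mL were exposed to 10 μM compound for 30 min, then aliquots were heated for 3 min across 48°C-58°C, pooled, and extracted in PBS containing 0.5% NP-40 at 4°C. The supernatant after 21,000xg for 90 min was taken as soluble protein and measured by TMTpro 16plex LC-MS/MS with channel sums equalised. Thermal stability is reported relative to control samples, with values from duplicates. Fold changes are given on a log2 scale.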

Sequence of UniProt P35610 (P35610 whole entry, looked up): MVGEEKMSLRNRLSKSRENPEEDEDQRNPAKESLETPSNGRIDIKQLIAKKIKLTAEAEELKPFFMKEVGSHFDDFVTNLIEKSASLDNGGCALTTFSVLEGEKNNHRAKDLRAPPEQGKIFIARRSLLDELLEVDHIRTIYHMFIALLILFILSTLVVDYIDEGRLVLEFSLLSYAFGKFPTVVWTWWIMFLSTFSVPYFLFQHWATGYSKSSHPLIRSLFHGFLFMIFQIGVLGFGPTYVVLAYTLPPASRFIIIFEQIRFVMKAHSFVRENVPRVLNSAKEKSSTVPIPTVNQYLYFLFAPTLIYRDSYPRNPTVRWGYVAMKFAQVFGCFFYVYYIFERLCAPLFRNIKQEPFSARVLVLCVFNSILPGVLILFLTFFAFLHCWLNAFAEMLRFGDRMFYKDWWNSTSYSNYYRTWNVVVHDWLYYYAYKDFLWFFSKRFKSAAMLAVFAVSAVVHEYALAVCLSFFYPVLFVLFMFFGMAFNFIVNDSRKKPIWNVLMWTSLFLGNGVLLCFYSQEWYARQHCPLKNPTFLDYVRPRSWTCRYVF
Sequence of UniProt O75494 (O75494 whole entry, looked up): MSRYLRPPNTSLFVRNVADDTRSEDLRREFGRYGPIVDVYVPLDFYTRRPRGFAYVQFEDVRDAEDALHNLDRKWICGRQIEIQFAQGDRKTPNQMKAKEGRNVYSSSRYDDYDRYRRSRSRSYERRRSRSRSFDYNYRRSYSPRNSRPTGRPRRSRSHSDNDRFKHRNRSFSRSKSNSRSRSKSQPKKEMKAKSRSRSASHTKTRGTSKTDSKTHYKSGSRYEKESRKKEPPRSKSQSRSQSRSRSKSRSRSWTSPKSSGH
Sequence of UniProt Q9NXE4 (Q9NXE4 whole entry, looked up): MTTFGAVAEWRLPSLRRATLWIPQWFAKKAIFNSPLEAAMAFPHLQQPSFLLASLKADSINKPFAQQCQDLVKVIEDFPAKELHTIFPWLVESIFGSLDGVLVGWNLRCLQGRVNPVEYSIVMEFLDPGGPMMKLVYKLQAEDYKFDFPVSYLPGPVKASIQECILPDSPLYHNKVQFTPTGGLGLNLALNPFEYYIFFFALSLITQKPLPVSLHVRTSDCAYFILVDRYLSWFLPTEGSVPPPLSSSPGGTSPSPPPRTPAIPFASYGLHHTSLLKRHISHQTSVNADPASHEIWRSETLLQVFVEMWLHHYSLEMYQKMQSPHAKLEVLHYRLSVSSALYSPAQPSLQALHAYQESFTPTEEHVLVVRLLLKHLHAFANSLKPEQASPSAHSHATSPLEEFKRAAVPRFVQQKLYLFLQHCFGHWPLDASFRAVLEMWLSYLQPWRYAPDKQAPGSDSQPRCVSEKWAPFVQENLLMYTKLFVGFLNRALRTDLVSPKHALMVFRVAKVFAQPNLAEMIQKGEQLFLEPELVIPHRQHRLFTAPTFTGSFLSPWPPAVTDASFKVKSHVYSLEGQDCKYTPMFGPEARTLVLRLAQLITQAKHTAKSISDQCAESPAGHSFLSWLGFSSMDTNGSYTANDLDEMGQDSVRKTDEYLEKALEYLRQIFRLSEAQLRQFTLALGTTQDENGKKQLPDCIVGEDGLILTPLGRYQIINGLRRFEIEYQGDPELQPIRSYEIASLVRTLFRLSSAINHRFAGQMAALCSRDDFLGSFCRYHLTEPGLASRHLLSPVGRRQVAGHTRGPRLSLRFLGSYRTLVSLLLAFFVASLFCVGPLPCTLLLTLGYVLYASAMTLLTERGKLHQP
Sequence of UniProt Q9NVC3 (Q9NVC3 whole entry, looked up): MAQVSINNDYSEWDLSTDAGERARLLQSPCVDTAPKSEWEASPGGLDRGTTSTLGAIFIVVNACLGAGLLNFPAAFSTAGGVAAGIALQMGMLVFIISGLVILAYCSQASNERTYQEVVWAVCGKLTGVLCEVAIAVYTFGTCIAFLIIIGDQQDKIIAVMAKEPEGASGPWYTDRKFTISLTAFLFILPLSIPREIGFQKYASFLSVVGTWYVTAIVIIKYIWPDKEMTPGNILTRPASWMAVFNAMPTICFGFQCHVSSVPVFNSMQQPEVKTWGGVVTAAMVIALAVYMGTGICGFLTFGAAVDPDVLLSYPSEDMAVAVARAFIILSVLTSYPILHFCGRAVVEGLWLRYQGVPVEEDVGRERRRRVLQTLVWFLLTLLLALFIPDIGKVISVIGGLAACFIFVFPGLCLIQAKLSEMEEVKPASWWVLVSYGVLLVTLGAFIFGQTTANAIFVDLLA
Sequence of UniProt Q9Y2W1 (Q9Y2W1 whole entry, looked up): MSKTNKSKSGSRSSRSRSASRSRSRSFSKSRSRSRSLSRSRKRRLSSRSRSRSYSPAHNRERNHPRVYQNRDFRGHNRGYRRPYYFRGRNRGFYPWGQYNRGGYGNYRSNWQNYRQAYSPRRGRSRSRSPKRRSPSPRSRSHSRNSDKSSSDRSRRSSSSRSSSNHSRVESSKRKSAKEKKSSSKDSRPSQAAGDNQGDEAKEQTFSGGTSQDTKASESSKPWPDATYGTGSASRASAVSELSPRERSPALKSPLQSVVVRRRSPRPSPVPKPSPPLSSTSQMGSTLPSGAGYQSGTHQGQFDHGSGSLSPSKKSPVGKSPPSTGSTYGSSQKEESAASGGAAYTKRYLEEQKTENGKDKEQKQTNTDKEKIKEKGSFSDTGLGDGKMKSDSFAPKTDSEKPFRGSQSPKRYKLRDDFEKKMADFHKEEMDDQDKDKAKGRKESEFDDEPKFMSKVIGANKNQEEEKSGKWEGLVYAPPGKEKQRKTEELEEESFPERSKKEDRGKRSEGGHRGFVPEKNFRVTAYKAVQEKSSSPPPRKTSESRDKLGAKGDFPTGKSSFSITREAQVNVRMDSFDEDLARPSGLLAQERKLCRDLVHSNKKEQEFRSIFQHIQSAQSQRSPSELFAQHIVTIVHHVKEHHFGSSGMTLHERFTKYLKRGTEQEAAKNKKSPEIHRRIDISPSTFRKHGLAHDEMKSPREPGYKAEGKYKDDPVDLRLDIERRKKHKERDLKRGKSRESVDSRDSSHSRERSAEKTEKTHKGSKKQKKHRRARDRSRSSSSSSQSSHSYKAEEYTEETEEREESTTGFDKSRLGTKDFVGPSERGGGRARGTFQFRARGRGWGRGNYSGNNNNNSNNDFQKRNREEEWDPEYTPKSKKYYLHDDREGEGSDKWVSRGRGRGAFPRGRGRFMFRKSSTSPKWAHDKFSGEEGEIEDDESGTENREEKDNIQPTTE
Sequence of UniProt P35711 (P35711 whole entry, looked up): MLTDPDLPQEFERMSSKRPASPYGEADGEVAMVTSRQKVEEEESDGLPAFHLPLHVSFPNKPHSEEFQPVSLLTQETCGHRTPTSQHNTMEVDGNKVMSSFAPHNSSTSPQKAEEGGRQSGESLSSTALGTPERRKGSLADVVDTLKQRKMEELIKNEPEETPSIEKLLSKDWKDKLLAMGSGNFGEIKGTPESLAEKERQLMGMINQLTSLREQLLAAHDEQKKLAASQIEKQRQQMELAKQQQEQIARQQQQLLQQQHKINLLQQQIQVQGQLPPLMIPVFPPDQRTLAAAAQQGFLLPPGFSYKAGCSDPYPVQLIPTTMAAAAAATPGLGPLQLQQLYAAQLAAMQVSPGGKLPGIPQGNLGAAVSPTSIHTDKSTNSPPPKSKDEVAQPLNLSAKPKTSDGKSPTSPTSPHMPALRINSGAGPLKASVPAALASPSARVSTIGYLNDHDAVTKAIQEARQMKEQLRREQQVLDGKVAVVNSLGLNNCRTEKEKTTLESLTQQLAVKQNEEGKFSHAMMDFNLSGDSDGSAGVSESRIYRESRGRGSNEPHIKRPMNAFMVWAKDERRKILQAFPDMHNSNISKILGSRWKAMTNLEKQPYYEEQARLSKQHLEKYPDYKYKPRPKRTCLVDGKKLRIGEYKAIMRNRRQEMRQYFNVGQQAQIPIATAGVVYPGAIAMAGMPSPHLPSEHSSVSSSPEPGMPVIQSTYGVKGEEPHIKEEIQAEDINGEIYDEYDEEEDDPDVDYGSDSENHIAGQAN
Sequence of UniProt Q13043 (Q13043 whole entry, looked up): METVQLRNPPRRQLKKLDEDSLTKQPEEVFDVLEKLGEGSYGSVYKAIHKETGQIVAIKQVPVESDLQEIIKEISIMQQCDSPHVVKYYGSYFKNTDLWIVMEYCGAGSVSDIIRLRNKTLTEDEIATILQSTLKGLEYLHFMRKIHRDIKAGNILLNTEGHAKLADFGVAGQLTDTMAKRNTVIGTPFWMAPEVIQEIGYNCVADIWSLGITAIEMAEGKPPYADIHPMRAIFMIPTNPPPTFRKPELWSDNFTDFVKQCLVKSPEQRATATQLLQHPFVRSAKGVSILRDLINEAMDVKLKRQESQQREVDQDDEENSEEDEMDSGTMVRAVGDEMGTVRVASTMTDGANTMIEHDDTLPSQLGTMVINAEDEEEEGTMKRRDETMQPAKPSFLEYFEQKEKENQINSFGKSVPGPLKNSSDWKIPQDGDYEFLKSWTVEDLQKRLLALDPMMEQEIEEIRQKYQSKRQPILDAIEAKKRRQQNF
Sequence of UniProt Q969X1 (Q969X1 whole entry, looked up): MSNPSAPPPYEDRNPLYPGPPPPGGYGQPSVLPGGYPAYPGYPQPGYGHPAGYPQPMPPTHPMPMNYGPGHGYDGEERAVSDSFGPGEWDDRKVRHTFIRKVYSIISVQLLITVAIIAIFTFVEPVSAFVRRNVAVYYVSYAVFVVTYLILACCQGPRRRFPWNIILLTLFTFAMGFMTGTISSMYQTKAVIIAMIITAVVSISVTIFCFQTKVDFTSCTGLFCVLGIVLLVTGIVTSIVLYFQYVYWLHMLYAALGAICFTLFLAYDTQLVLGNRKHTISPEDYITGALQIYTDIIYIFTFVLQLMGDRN
Sequence of UniProt P63165 (P63165 whole entry, looked up): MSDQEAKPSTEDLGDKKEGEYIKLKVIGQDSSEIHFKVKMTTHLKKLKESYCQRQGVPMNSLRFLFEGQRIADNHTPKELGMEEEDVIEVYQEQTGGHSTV
Sequence of UniProt Q9H4I9 (Q9H4I9 whole entry, looked up): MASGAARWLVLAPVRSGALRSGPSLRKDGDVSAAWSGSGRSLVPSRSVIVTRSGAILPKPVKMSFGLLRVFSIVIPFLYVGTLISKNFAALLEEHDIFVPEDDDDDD

| Target | log2 fold change |
| --- | --- |
| SRPRA (UniProt P08240) | -0.038 (inactive) |
| SSB (UniProt P05455) | 0.055 (inactive) |
| TBCD (UniProt Q9BTW9) | -0.03 (inactive) |
| TIPRL (UniProt O75663) | -0.007 (inactive) |
| STAT5B (UniProt P51692) | 0.052 (inactive) |
| SOAT1 (UniProt P35610) | 0.001 (inactive) |
| SPG11 (UniProt Q96JI7) | 0.083 (inactive) |
| STK25 (UniProt O00506) | -0.016 (inactive) |
| TAX1BP1 (UniProt Q86VP1) | -0.007 (inactive) |
| THRAP3 (UniProt Q9Y2W1) | 0.028 (inactive) |
| SYNE1 (UniProt Q8NF91) | -0.052 (inactive) |
| SPECC1 (UniProt Q5M775) | 0.037 (inactive) |
| SLC38A7 (UniProt Q9NVC3) | 0.117 (inactive) |
| STK38 (UniProt Q15208) | -0.034 (inactive) |
| SLIRP (UniProt Q9GZT3) | 0.042 (inactive) |
| SRSF10 (UniProt O75494) | 0.17 (inactive) |
| SMDT1 (UniProt Q9H4I9) | 0.024 (inactive) |
| SUPT5H (UniProt O00267) | -0.051 (inactive) |

| Target | log2 fold change |
| --- | --- |
| TJP2 isoform 7 (UniProt Q9UDY2) | -0.044 (inactive) |
| TBK1 (UniProt Q9UHD2) | -0.049 (inactive) |
| SSRP1 (UniProt Q08945) | -0.016 (inactive) |
| TATDN2 (UniProt Q93075) | 0.071 (inactive) |
| SNX2 (UniProt O60749) | -0.079 (inactive) |
| SPIRE1 (UniProt Q08AE8) | 0.075 (inactive) |
| TBC1D24 (UniProt Q9ULP9) | -0.061 (inactive) |
| SPTBN4 (UniProt Q9H254) | -0.001 (inactive) |
| SMPD4 isoform 4 (UniProt Q9NXE4) | -0.104 (inactive) |
| STK4 (UniProt Q13043) | -0.001 (inactive) |
| SUMO1 (UniProt P63165) | 0.152 (inactive) |
| SMARCE1 (UniProt Q969G3) | -0.051 (inactive) |
| SP3 (UniProt Q02447) | 0.009 (inactive) |
| SMCHD1 (UniProt A6NHR9) | 0.036 (inactive) |
| SUPT16H (UniProt Q9Y5B9) | -0.006 (inactive) |
| TMBIM1 (UniProt Q969X1) | 0.193 (inactive) |
| SOX5 (UniProt P35711) | -0.022 (inactive) |
